Assay outcomes (PubChem)
Rows were chosen to be rich in hits. Some 7.9% of all compounds tested hit in one or more screens of this group.
Lassa entry inh = blocks Lassa virus binding to or entry into cells; Potency, µM (titrated, usually from 37.9 µM), for the others: at the top dose activity change, negative = inhibition, usual class: inhibitors; 300,000 compounds, 1.2% hits; AID 540256; Lassa virus pseudotype entry inhibition, cell reporter; calls by dose curve; tested in HEK293 cells; note: potency is the fitted concentration of half-maximal effect; nearly all actives have a fitted effect of over 50% in size
HCMV antiviral = human cytomegalovirus inhibition; HFF cells, HCMV-luciferase reporter, 72 h; stronger effect = lower value; activity change, negative = inhibition, % at 57.5 µM; 410,000 compounds, 4.5% hits; in the data active = activity change below about -60%; inconclusive = no clear call, values can overlap the other calls; inactive = above about -39%
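Cell-based, HFFs, 1000 cells/well, 16 h 37C; cpds in DMSO + HCMV-luc, MOI 1 PFU/cell; 72 h 37C; OneGlo luminescence after 5 min RT; norm. to buffer vs Salinomycin 10uM.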
MARV entry inh = inhibitors of Marburg virus binding or cell entry; Marburg virus pseudotyped entry inhibition, cell reporter; Potency, µM (titrated, usually from 37.8 µM), for inactives: at the highest dose activity change, negative = inhibition, usual class: inhibitors; 300,000 compounds, 1.8% hits; AID 540276; calls by dose curve; tested in HEK293 cells; note: potency is the fitted concentration of half-maximal effect
HCV inh = blocks hepatitis C virus | Huh7.5.1 HCVcc-Cre infection, luciferase reporter, 44 h | Potency, µM (top dose mostly 41.8 µM), for the others: top-dose activity change, negative = inhibition, actives largely listed as inhibitors | 340,000 compounds, 3.4% hits; active = well fitted inhibition curve with a large enough effect; inconclusive = small, poorly fitted or top-dose-only effect, or another doubt; inactive = no such curve, though single readings can be large or run the other way; note: potency is the fitted concentration of half-maximal effect
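After 44 h co-culture of compound, cells and HCVcc-Cre (~0.5 moi), substrate is added for 15 min at room temperature and luciferase measured over 15 sec. Cells were seeded at 1,000/well and pre-cultured 4 h.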
FMDV inh = antivirals against foot and mouth disease virus | 410,000 compounds, 1.2% hits | FMDV antiviral cell-based qHTS | Potency, µM (titrated, usually from 57.9 µM), for inactives: top-dose activity change, negative = inhibition, hits mostly inhibitors; calls by dose curve; tested in HEK293T cells; note: read-out not given here; potency is the fitted concentration of half-maximal effect; nearly all actives have a fitted effect of over 45% in size
* hit, by the source's call; [ ] = remark or other dose. % is set by controls: 0 for no effect and ±100 for the full control effect.

What do the screens show for `CN(C)CCCN(C(=O)c1ccc2c(c1)CCCC2)c1nc2ccc(F)cc2s1`?
Lassa entry inh: 16µM*; HCMV antiviral: -29; MARV entry inh: inconclusive; HCV inh: 7.9µM*; FMDV inh: -6%

Results for Oc1ccc(NCc2ccccc2OCc2ccc(Cl)cc2)cc1 ?
Lassa entry inh: -15%[46.1 µM]; HCMV antiviral: -72*; MARV entry inh: inconclusive; FMDV inh: -10%

How did CCCn1c(C)cc(C(=O)CN2C(=O)c3ccccc3S2(=O)=O)c1C do in these assays?
HCMV antiviral: -86*; FMDV inh: inconclusive

Results for O=C(/C=C/Nc1ccccc1)c1ccccc1 ?
Lassa entry inh: inconclusive; HCMV antiviral: 16; MARV entry inh: inconclusive; HCV inh: 4%; FMDV inh: -30%

Results for Cc1ccc(NS(=O)(=O)c2cccc3cccnc23)cc1Cl ?
HCMV antiviral: -94*; HCV inh: inconclusive; FMDV inh: 73%

What do the screens show for `CCCCN(C)C(=O)Cn1c(SCC(=O)Nc2ccc(C)c(C)c2)nc2ccccc21`?
Lassa entry inh: inconclusive; HCMV antiviral: -25; FMDV inh: -4%

How did CC(=O)Nc1ccc(S(=O)(=O)N(CC(=O)O)Cc2ccccc2)cc1 do in these assays?
Lassa entry inh: -3%; HCMV antiviral: -39; MARV entry inh: 10%; HCV inh: 8%; FMDV inh: -22%

Results for CC(=O)OC(C)C1C2=C(C(=O)CC1(C)O)C(=O)c1c(ccc(-c3ccc4c(c3O)C(=O)C3=C(C4=O)C(C(C)OC(C)=O)C(C)(O)CC3=O)c1O)C2=O (centres undefined) ?
Lassa entry inh: -5%[46.1 µM]; HCMV antiviral: -68*; MARV entry inh: -3%; HCV inh: inconclusive; FMDV inh: 18µM*

How did COCCN(C(=O)c1cc(-c2ccco2)nc2ccccc12)c1c(N)n(Cc2ccccc2)c(=O)[nH]c1=O do in these assays?
HCMV antiviral: -69*; HCV inh: 12%; FMDV inh: -7%

Results for COC1=CC2C(=O)C(C1=O)C1c3ccccc3CC21 (centres undefined) ?
MARV entry inh: -3%[14.2 µM]

Results for O=C(O)c1cccnc1SCc1ccccc1 ?
Lassa entry inh: 2%; HCMV antiviral: 4; MARV entry inh: 14%; HCV inh: 7%; FMDV inh: 30%

What do the screens show for `COc1ccc2c(CNCCc3ccccc3)c(C(=O)O)n(Cc3cccc(F)c3)c2c1`?
Lassa entry inh: inconclusive; HCMV antiviral: 36; FMDV inh: 3%

How did CCCSC1=C(C#N)C(c2cccs2)C(C(=O)Nc2ccccc2)=C(C)N1 (centres undefined) do in these assays?
Lassa entry inh: inconclusive; HCMV antiviral: inconclusive; MARV entry inh: inconclusive; HCV inh: 11µM*; FMDV inh: -24%

What do the screens show for `Cc1ccc(-c2noc(CNC(=O)COc3cc(C)c(Br)c(C)c3)n2)cc1`?
Lassa entry inh: 5%[46.1 µM]; HCMV antiviral: -30; MARV entry inh: -1%[46.1 µM]; FMDV inh: -15%

Results for Cc1cccn2c(=O)c3cc(C(N)=S)c(=N)n(CCCOC(C)C)c3nc12 ?
Lassa entry inh: inconclusive; HCMV antiviral: inconclusive; MARV entry inh: inconclusive; HCV inh: 11µM*; FMDV inh: -10%

How did Cc1cc(C(C)(C)C)cc(C)c1CC1=NCCN1 do in these assays?
Lassa entry inh: inconclusive; HCMV antiviral: -12; MARV entry inh: 7.9µM*; HCV inh: -8%[8.37 µM]; FMDV inh: -21%

What do the screens show for `O=c1cc2c(nn1Cc1ccccc1)-c1ccccc1CC2`?
Lassa entry inh: -2%; HCMV antiviral: -100*; MARV entry inh: -6%[46.1 µM]; HCV inh: 7%; FMDV inh: -16%

What do the screens show for `Cc1noc(C)c1S(=O)(=O)Nc1ccc(C(=O)Nc2ccc(OC(F)(F)F)cc2)cc1`?
HCMV antiviral: -18; MARV entry inh: -1%; HCV inh: 14µM*; FMDV inh: -20%

Results for COc1cccc(C2C(C#N)=C(N)Oc3cc(C)n(Cc4ccco4)c(=O)c32)c1 (centres undefined) ?
Lassa entry inh: -13%; HCMV antiviral: -27; MARV entry inh: -16%; HCV inh: -9%; FMDV inh: 12%

How did COc1ccc(N2CCN(S(=O)(=O)c3c(C)[nH]c(=O)[nH]c3=O)CC2)cc1 do in these assays?
Lassa entry inh: 6%[46.1 µM]; HCMV antiviral: 0; FMDV inh: -15%
